Measurements from PubChem BioAssay (NCI).
The panel holds about 83,000 compounds, 20% with a hit somewhere; the sample as a whole holds those more often.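 Note: values are percent growth. 100 is the growth of untreated cells, values between 100 and 0 indicate rising inhibition; between -100 and 0 indicates cell death.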 Active and inactive are the calls of the source. The calls were made as follows: active = growth percent below 10; inactive = the rest.

Assays:
Test in all cases: NCI-60 one-dose screen, 48 h (100 = growth as untreated, 0 = no growth, -100 = all killed)
Settings in all cases: 10 µM unless noted
SK-MEL-2 melanoma = test system: SK-MEL-2 melanoma
EKVX NSCLC = test system: EKVX NSCLC
SN12C renal = test system: SN12C renal
UO-31 renal = test system: UO-31 renal
TK-10 renal = test system: TK-10 renal
ACHN renal = test system: ACHN renal
CAKI-1 renal = test system: CAKI-1 renal
A498 renal = test system: A498 renal
CCRF-CEM leukemia = test system: CCRF-CEM leukemia
MOLT-4 leukemia = test system: MOLT-4 leukemia

Measured: growth

N#CC1=C(N)Oc2c(sc3c(F)cccc23)C1c1ccc(F)cc1 (stereo not given)
inactive: EKVX NSCLC 47.3% | SN12C renal 42.4% | UO-31 renal 41.9% | TK-10 renal 35.8% | ACHN renal 46.6% | CAKI-1 renal 29.1% | A498 renal 23.2% | CCRF-CEM leukemia 19.8% | MOLT-4 leukemia 18.4%
active: SK-MEL-2 melanoma -4.03%

Cn1cc(-c2csc(-c3ccc(Cl)cc3)n2)c2cccnc21
active: SK-MEL-2 melanoma -22% [100 µM] | EKVX NSCLC -14.4% [100 µM] | SN12C renal -42.7% [100 µM] | UO-31 renal -37.5% [100 µM] | TK-10 renal -26.1% [100 µM] | ACHN renal -50.9% [100 µM] | CAKI-1 renal -29.3% [100 µM] | A498 renal -79.9% [100 µM] | CCRF-CEM leukemia -18.8% [100 µM] | MOLT-4 leukemia 2.44% [100 µM]

CC(=O)[C@@H]1CCC=C2CC[C@]3(C)[C@@H](CC[C@@H]4[C@@]5(C)CCCNC(C)(C)[C@@H]5CC[C@]43C)[C@H]21
inactive: UO-31 renal 18.4% | A498 renal 69.8%
active: SK-MEL-2 melanoma -52.3% | EKVX NSCLC -47.8% | SN12C renal -87.9% | TK-10 renal -46.6% | ACHN renal -82.4% | CAKI-1 renal -92.5% | CCRF-CEM leukemia -23.4% | MOLT-4 leukemia -46.4%

COC(=O)c1c2c(c(C)[n+]([O-])c1C)C(=O)C=C(NCc1ccc(Br)cc1)C2=O
active: SK-MEL-2 melanoma -54% | EKVX NSCLC -85.3% | SN12C renal -77.7% | UO-31 renal -85.8% | TK-10 renal 2.5% | ACHN renal -73.2% | CAKI-1 renal -25.7% | A498 renal -86.4% | CCRF-CEM leukemia -12.6% | MOLT-4 leukemia -21.7%

COP(=O)(OC)C(C)(C)CC(=O)CC(C#N)(C#N)C(C#N)C#N
inactive: SK-MEL-2 melanoma 118% | EKVX NSCLC 99.4% | SN12C renal 99.6% | UO-31 renal 85.1% | TK-10 renal 104% | ACHN renal 100% | CAKI-1 renal 96.4% | A498 renal 121% | MOLT-4 leukemia 104%
active: CCRF-CEM leukemia -30.3%

O=C(c1ccc(Cl)cc1)N1CCN(c2ccnc3cc(Cl)ccc23)CC1
inactive: SK-MEL-2 melanoma 88.9% | EKVX NSCLC 96.4% | SN12C renal 91.2% | UO-31 renal 58% | TK-10 renal 108% | ACHN renal 85.8% | CAKI-1 renal 85.7% | A498 renal 55.6% | CCRF-CEM leukemia 90.9% | MOLT-4 leukemia 87.1%

Nc1nc2c([nH]1)c1[nH]c3ccccc3c1c1[nH]c3ccccc3c21
active: SK-MEL-2 melanoma -23.5% | CCRF-CEM leukemia -3.64% | MOLT-4 leukemia -12.5%
inactive: EKVX NSCLC 73.5% | SN12C renal 75.6% | UO-31 renal 62.9% | TK-10 renal 91.4% | ACHN renal 59.1% | CAKI-1 renal 83.2% | A498 renal 134%

CCCc1cc(NC)nc(S(=O)(=O)CC)n1
inactive: SK-MEL-2 melanoma 115% | EKVX NSCLC 104% | SN12C renal 99.1% | UO-31 renal 91.8% | TK-10 renal 110% | ACHN renal 107% | CAKI-1 renal 98.1% | A498 renal 113% | CCRF-CEM leukemia 107% | MOLT-4 leukemia 107%

COc1cc(-c2csc(NC(=O)c3cc(-n4cnc(C)c4)cc(C(F)(F)F)c3)n2)cc(OC)c1OC
inactive: SK-MEL-2 melanoma 67.6% | EKVX NSCLC 69.1% | SN12C renal 44.1% | UO-31 renal 29.8% | TK-10 renal 85.6% | ACHN renal 54.3% | CAKI-1 renal 62.8% | A498 renal 60.6% | CCRF-CEM leukemia 24.4% | MOLT-4 leukemia 37.3%

CN(C)CCNC(=O)c1cccc(-c2cnc3ccc(-c4ccc5c(c4)OCO5)nn23)c1
inactive: SK-MEL-2 melanoma 69.8% | EKVX NSCLC 90% | SN12C renal 70.8% | UO-31 renal 36.8% | TK-10 renal 75.9% | ACHN renal 47.8% | CAKI-1 renal 36.8% | A498 renal 90.7% | CCRF-CEM leukemia 75.7% | MOLT-4 leukemia 59.4%

O=C(Nc1cccnc1Nc1ccc(F)cc1)c1cn(Cc2cccc(Oc3ccccc3)c2)nn1
inactive: SK-MEL-2 melanoma 73.9% | EKVX NSCLC 75.9% | SN12C renal 79.2% | UO-31 renal 46.7% | TK-10 renal 98.7% | ACHN renal 83.7% | CAKI-1 renal 78% | A498 renal 60.5% | CCRF-CEM leukemia 63.2% | MOLT-4 leukemia 32%

COC1=CC(c2ccc[nH]2)=N/C1=C\c1[nH]c(C)c(C(=O)OCc2ccccc2)c1C
inactive: CCRF-CEM leukemia 13.4%
active: SK-MEL-2 melanoma -63.1% | EKVX NSCLC -33.5% | SN12C renal -29.4% | UO-31 renal -87.9% | TK-10 renal -4.94% | ACHN renal -86.1% | CAKI-1 renal -40.7% | A498 renal -37.7% | MOLT-4 leukemia -7.67%

COc1ccc(C/C(C)=C(/c2ccc(OCCN3CCCCC3)cc2)c2ccc(OC(=O)NCc3ccccc3)cc2)cc1
active: SK-MEL-2 melanoma -86.2% | EKVX NSCLC -78.4% | SN12C renal -88% | UO-31 renal -92.2% | TK-10 renal -90.7% | ACHN renal -100% | CAKI-1 renal -95% | A498 renal -97.1% | CCRF-CEM leukemia -44.1% | MOLT-4 leukemia -53.2%

Fc1cc2c(cc1Cl)N(c1ncnc3ccc(-c4cnc5[nH]ncc5c4)cc13)CC2
active: A498 renal -6.52%
inactive: SK-MEL-2 melanoma 91.4% | EKVX NSCLC 41.9% | SN12C renal 47.6% | UO-31 renal 21.8% | TK-10 renal 54.6% | ACHN renal 30.9% | CAKI-1 renal 38.7% | CCRF-CEM leukemia 71.1% | MOLT-4 leukemia 60.1%

C[C@H](NC(=O)[C@@H](C)N)[C@H](Oc1ccc2c(cnn2-c2ccc(F)cc2)c1)c1ccc2c(c1)OCCO2
active: MOLT-4 leukemia 8.43%
inactive: SK-MEL-2 melanoma 65.8% | EKVX NSCLC 43.5% | SN12C renal 42.6% | UO-31 renal 18.5% | TK-10 renal 70.5% | ACHN renal 59% | CAKI-1 renal 20.4% | A498 renal 91.2% | CCRF-CEM leukemia 15.5%

O=C(O)c1ccc(-n2cc(/C=N/Nc3ccc(F)cc3)c(-c3cc4ccccc4oc3=O)n2)cc1
inactive: SK-MEL-2 melanoma 83.3% | EKVX NSCLC 52.9% | SN12C renal 101% | UO-31 renal 39.8% | TK-10 renal 113% | ACHN renal 41% | CAKI-1 renal 68.6% | A498 renal 109% | CCRF-CEM leukemia 40.2% | MOLT-4 leukemia 48.1%

O=C(CSc1nc2ccc([N+](=O)[O-])cc2[nH]1)Nc1cccc(C(F)(F)F)c1
inactive: EKVX NSCLC 23.9% | TK-10 renal 25.1% | ACHN renal 16% | CCRF-CEM leukemia 19%
active: SK-MEL-2 melanoma -5.5% | SN12C renal 9.37% | UO-31 renal 8.44% | CAKI-1 renal 1.15% | A498 renal -6.75% | MOLT-4 leukemia 8.77%

COc1ccc(C(=O)C2C(c3ccc(OC)cc3)CN(C)C23C(=O)Nc2ccccc23)cc1 (stereo not given)
inactive: SK-MEL-2 melanoma 96.9% | EKVX NSCLC 91% | SN12C renal 92.1% | UO-31 renal 70.3% | TK-10 renal 103% | ACHN renal 95.5% | CAKI-1 renal 68.2% | A498 renal 99.8% | CCRF-CEM leukemia 97.4% | MOLT-4 leukemia 88.1%

O=C(Nc1cc(Cl)ccc1O)c1ccc(Nc2ccnc(C(F)(F)F)c2)cc1
inactive: SK-MEL-2 melanoma 41.4% | EKVX NSCLC 71.2% | SN12C renal 35.6% | UO-31 renal 12.6% | TK-10 renal 79% | ACHN renal 23.7% | CAKI-1 renal 58.7% | A498 renal 35.8% | MOLT-4 leukemia 19.2%
active: CCRF-CEM leukemia 2.44%

Nc1nc(=S)c2ncn(C3OC(COP(=O)(O)O)C(O)C3O)c2[nH]1 (stereo not given)
inactive: SK-MEL-2 melanoma 14.9% | EKVX NSCLC 31.8% | SN12C renal 29.8% | UO-31 renal 25.1% | ACHN renal 20% | CAKI-1 renal 16.8% | A498 renal 37.8% | CCRF-CEM leukemia 15.5% | MOLT-4 leukemia 12.7%
active: TK-10 renal 8.92%

CC(C)=NNc1ccccn1
inactive: SK-MEL-2 melanoma 83.2% | EKVX NSCLC 18.8% | SN12C renal 45.4% | UO-31 renal 29.5% | TK-10 renal 39% | ACHN renal 27.9% | CAKI-1 renal 29.1% | A498 renal 78.1% | CCRF-CEM leukemia 26.8% | MOLT-4 leukemia 25.4%

O=C(NNC(=O)c1ccc(-n2cc(-c3ccccc3)nn2)cc1)Nc1ccccc1
inactive: SK-MEL-2 melanoma 110% | EKVX NSCLC 108% | SN12C renal 97.7% | UO-31 renal 92.2% | TK-10 renal 109% | ACHN renal 101% | CAKI-1 renal 91.8% | A498 renal 105% | CCRF-CEM leukemia 102% | MOLT-4 leukemia 107%

O=C(O)/C(=C\c1ccc(Cl)cc1)c1ccc(Cl)cc1
inactive: SK-MEL-2 melanoma 90.3% | EKVX NSCLC 94.3% | SN12C renal 90.4% | UO-31 renal 77.7% | TK-10 renal 106% | ACHN renal 95.2% | CAKI-1 renal 70.8% | A498 renal 94.9% | CCRF-CEM leukemia 96.5% | MOLT-4 leukemia 50%

Cc1ccc(Cc2cnc(NC(=O)c3cc(Br)cs3)s2)cc1
inactive: SK-MEL-2 melanoma 26.9% | EKVX NSCLC 78.3% | SN12C renal 68.7% | UO-31 renal 71.7% | TK-10 renal 78.1% | ACHN renal 81.9% | CAKI-1 renal 53.9% | A498 renal 55.1% | CCRF-CEM leukemia 31.8% | MOLT-4 leukemia 36.1%

O=C1c2cccc(NCCN=Cc3cc(O)ccc3O)c2C(=O)c2c(NCCN=Cc3cc(O)ccc3O)cccc21
inactive: SK-MEL-2 melanoma 20.9%
active: EKVX NSCLC 3.36% | SN12C renal -24.7% | UO-31 renal -18% | TK-10 renal -12.1% | ACHN renal 0.31% | CAKI-1 renal -37.1% | A498 renal -48.6% | CCRF-CEM leukemia -58.7% | MOLT-4 leukemia -53.1%

O=C(Nn1c2c(sc1=NCc1ccccc1)C(=O)c1ccccc1C2=O)c1cc2ccc1CCc1ccc(cc1)CC2
inactive: SK-MEL-2 melanoma 77.3% | EKVX NSCLC 88.4% | SN12C renal 61.8% | UO-31 renal 38.2% | TK-10 renal 124% | ACHN renal 42% | CAKI-1 renal 43.4% | A498 renal 86.7% | CCRF-CEM leukemia 40.8% | MOLT-4 leukemia 21%
